Where “and” joins values, the source holds several entries; their conditions need not be identical. Identical values can stand only once. Calls of active or inactive are those of the source. The calls were made as follows: active = hit-call score of the fitted dose curve at least 0.9, where 1 is the maximum; inactive = score below 0.9.

Read-out in this experiment: C-C motif chemokine 2 (Homo sapiens) (UniProt P13500)
Kind of experiment: BSK_KF3CT_MCP1: BioMAP Diversity Plus: KF3CT Assay for Monocyte Chemoattractant Protein 1 (MCP1/CCL2) Biomarker Activity (AID 2283073). Particulars: primary human keratinocytes with fibroblasts; actives raise or lower the signal. A digest of the protocol:
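Biomarker MCP-1 is measured by ELISA in primary human keratinocytes co-cultured with foreskin fibroblasts, 24 h after chemical treatment; DMSO serves as the negative control and activity baseline.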
Turning to `O=C(O)CCC(F)(C(F)(F)F)C(F)(F)F`, the result was inactive.

For `CC(C)CCCCCCOC(=O)c1ccccc1C(=O)OCCCCCCC(C)C`, the outcome was inactive.

With `Oc1c(I)cc(I)cc1I`, the result was inactive.

For `O=C(O)C(F)(F)C(F)(F)C(F)(F)C(F)(F)C(F)(F)C(F)(F)C(F)(F)C(F)(F)C(F)(F)C(F)(F)F`, the AC50 was 7.51 µM (active) and 4.5 µM (active) and 4.55 µM (active).

As for `CCC(=O)C(CC(C)N(C)C)(c1ccccc1)c1ccccc1` (stereo unspecified), the outcome was inactive.

Regarding `NC(=O)O`, the result was inactive.

Take `Nc1ccc(-c2ccc(N)c(Cl)c2)cc1Cl`: the result was inactive.

As for `CC1(C)Cc2cccc(O)c2O1`, the outcome was inactive.

For `CCCCCCCCC(=O)NCc1ccc(O)c(OC)c1`, the result was inactive.

`COC(=O)c1sccc1S(=O)(=O)NC(=O)Nc1nc(C)nc(OC)n1`: the result was inactive.

With `O=c1[nH]c(=O)[nH]c(=O)[nH]1`, the result was inactive.

Turning to `CCOP(=S)(OCC)SCSP(=S)(OCC)OCC`, the result was inactive.

Turning to `O=Cc1cccc(Oc2ccccc2)c1`, the outcome was inactive.

In the case of `COc1cc(-c2ccc(N)c(OC)c2)ccc1N`, the outcome was inactive.

As to `COP(=S)(OC)Oc1ccc(S(=O)(=O)N(C)C)cc1`, the outcome was inactive.

With `C(=NC1CCCCC1)=NC1CCCCC1`, the AC50 was 29.4 µM (active).

Turning to `O=[N+]([O-])c1ccc(O)c([N+](=O)[O-])c1`, the outcome was inactive.

On to `CCC(C)(C)c1ccc(O)c(C(C)(C)CC)c1`, for which the AC50 was 10.6 µM (active).

Take `O=C(O)C(Cl)(Cl)Cl`: the outcome was inactive.

Consider `Oc1cccc2cccnc12`, for which the half-maximal activity concentration (AC50) was 2 µM (active).

In the case of `Cn1sc(Cl)cc1=O`, the result was inactive.

As for `ClCC(Cl)CCl`, the result was inactive.

For `OCc1ccco1`, the outcome was inactive.

Regarding `O=C(OC1CCCCC1)c1ccccc1C(=O)OC1CCCCC1`, the result was inactive.

As to `O=S(=O)(c1ccc(Cl)cc1)c1ccc(Cl)cc1`, the outcome was inactive.

Take `COC[C@H](C)N(C(=O)CCl)c1c(C)csc1C`: the outcome was inactive.

As for `CN(C)N=O`, the outcome was inactive.

In the case of `O=C1C2(Cl)C3(Cl)C4(Cl)C(Cl)(Cl)C5(Cl)C3(Cl)C1(Cl)C5(Cl)C24Cl` (stereo unspecified), the AC50 is 35.1 µM (active).

For the compound `COP(=S)(OC)Oc1ccc(Sc2ccc(OP(=S)(OC)OC)cc2)cc1`, the outcome was inactive.

In the case of `CC(=O)C(Cl)C(=O)N(C)C` (stereo unspecified), the result was inactive.

On to `CCN1CCC2(CC1)COc1cc3c(cc12)N(C(=O)c1ccc(-c2ccc(-c4nnc(C)o4)cc2C)cc1)CC3`, for which the AC50 was 27 µM (active).

These data come from PubChem BioAssay (EPA / NIEHS).
